Data published in PubChem BioAssay (NCI).
Compounds without any hit were thinned out: in the full panel of roughly 83,000, 20% have a hit.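 48-hour exposure, single concentration, 96-well plates; percent growth endpoint where 0 means no net growth. Active: below 10.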 Values without a mark were called inactive. The source made the active and inactive calls.

These compounds were tested on EKVX NSCLC (assay: NCI-60 one-dose screen, 48 h (100 = growth as untreated, 0 = no growth, -100 = all killed)). Conditions: 10 µM unless noted.
Protocol: Growth inhibition of the EKVX human Non-Small Cell Lung tumor cell line is measured as a screen for anti-cancer activity. Cells are grown in 96 well plates and exposed to the test compound for 48 hours. Compounds are tested at a single concentration, which is 10^-5 M for most compounds. The reported endpoint is percent growth (GI% or GIPRCNT), where numbers from 0 - 100% represent growth inhibition, and numbers from -100% - 0 represent cell death. For example, a value of 40 represents 60% growth inhibition. A value of 0 means no net growth occurred over the course of the experiment. A value of -40 indicates 40% of cells at the beginning of the experiment died by the end of the experiment. A value of -100 means all cells are dead at the end of the experiment.
NCI-60 Human Tumor Cell Lines Screen was performed using the standard one-dose NCI protocol, which is described in more detail at https://dtp.cancer.gov/discovery_development/nci-60/default.htm.
Compounds with GIPRCNT values below 10 were considered active. Activity score was based on GIPRCNT using the following formula: […]
Score is 0 for GIPRCNT values of 100 or above, 50 for GIPRCNT values of 0, and 100 for GIPRCNT values of -100.
With `O=C1C2CC=CCC2C(=O)N1SC(Cl)(Cl)Cl` (stereo not given) the growth was 121%. For `C=C1C[C@](OC)([C@H](O)C(=O)N[C@@H](OC)[C@@H]2C[C@@H](O)C(C)(C)[C@@H](C[C@@H](COC)OC)O2)O[C@H](C)[C@@H]1C`, the growth was -33.9% (active). Compound `COc1ccc(/C(C)=C(\c2ccc(OCCN3CCOCC3)cc2)c2ccc(OC(=O)Cc3ccccc3)cc2)cc1` has a growth of 97.7%. With `COc1ccc(C2=CC(c3ccc(OC)c(OC)c3)c3c(c4ccccc4oc3=O)O2)cc1OC` (stereo not given) the growth was 30.4%. With `COC(=O)[C@@H](C)C[C@H](Cc1ccccc1)NC(=O)c1csc([C@@H](C[C@H](C(C)C)N(C)C(=O)[C@@H](NC(=O)[C@H]2CCCN2C)C2CC2)OC(C)=O)n1` the growth was 31.1%. `C[C@]12CCc3sc(NCCc4ccccc4)nc3C1=CC[C@@H]1[C@@H]2CC[C@]2(C)C(=O)CC[C@@H]12` showed a growth of 92.4%. In the case of `N#C[Se]Cc1cc(-c2ccccc2)n(-c2ccc(S(N)(=O)=O)cc2)n1`, the growth is reported as -1.91% (active). In the case of `CN1CCC(O)(c2ccc(F)cc2)C(C(=O)c2ccc(F)cc2)C1` (stereo not given), the growth is reported as 106%. Compound `O=[N+]([O-])CC(O)C(Cl)(Cl)Cl` (stereo not given) has a growth of 101%. `C#C[C@]1(OC(=O)CCCCCC)CC[C@H]2[C@@H]3CCC4=CC(=O)CC[C@@H]4[C@H]3CC[C@@]21C` gave a growth of 55.6%. In the case of `O=C1NC(=O)C(=Cc2cccn2CCCCCn2c3ccccc3c(=O)c3ccccc32)C(=O)N1`, the growth is reported as 105%. `COC(=O)[C@@H](C)C[C@H](Cc1ccccc1)NC(=O)c1csc([C@@H](C[C@H](C(C)C)N(C)C(=O)[C@@H](NC(=O)[C@H]2CCCCN2C)C2CCCCC2)OC(C)=O)n1` showed a growth of 25%. Work on `c1cnc2[nH]cc(-c3csc(-c4cn(CCCCN5CCOCC5)c5ccccc45)n3)c2c1` yielded a growth of 64%. In the case of `CCN1C(=O)C(=C/C=C/c2ccccc2)C(=O)N(CC)C1=O`, the growth is reported as 112%. Compound `CC(=O)O[C@H](C[C@H](C(C)C)N(C)C(=O)[C@@H](NC(=O)[C@H]1CCCCN1C)C(C)C)c1nc(C(=O)N[C@@H](Cc2ccccc2)C[C@H](C)C(=O)O)c(C(C)C)s1` has a growth of 39.3%. `CC1=C2[C@@H](CC1)[C@]1(C)O[C@@](C(C)C)(C[C@H]1O)[C@H]2OC(=O)C1CC1c1ccccc1` (stereo not given in full) was tested, and the growth was 88%. With `C=CCCCN=C=S` the growth was 92.7%. `COc1ccc(Nc2ccc([N+](=O)[O-])cc2[N+](=O)[O-])cc1CN(CCCl)CCCl` showed a growth of 70.7%. `COC(=O)[C@H](Cc1ccccc1)NNC(=O)c1csc([C@@H](C[C@H](C(C)C)N(C)C(=O)[C@@H](NC(=O)[C@H]2CCCCN2C)C2CC2)OC(C)=O)n1` showed a growth of 29.9%. With `O=C(O)c1ccc([S-])cc1.[Au+].c1ccc(CN2[CH-]N(Cc3ccccc3)C(c3ccccc3)=C2c2ccccc2)cc1` the growth was -52.9% (active). `CN[C@@]1(c2ccccc2Cl)CCCC[C@@H]1NCC1CCCO1` (stereo not given in full) gave a growth of 99.2%. Compound `CCOC(=O)[C@@H](C)C[C@H](Cc1ccccc1)NC(=O)c1csc([C@@H](C[C@H](C(C)C)N(C)C(=O)[C@H](CCC(C)C)NC(=O)[C@H]2CCCCN2C)OC(C)=O)n1` has a growth of 45.6%. `COc1ccc(NC([Se])=NC23CC4CC(CC(C4)C2)C3)cc1` was tested, and the growth was -14.3% (active). In the case of `CNCc1cccnc1`, the growth is reported as 114%. For `CC[C@H](C)[C@H](NC(=O)c1ccccn1)C(=O)N(C)[C@H](C[C@@H](OC(C)=O)c1nc(C(=O)N[C@@H](Cc2ccccc2)C[C@H](C)C(=O)OC)cs1)C(C)C`, the growth was 30.3%. `CC12CCC3C(CCC4Cc5[nH]c6ccccc6c5CC43C)C1CCC2O` (stereo not given) gave a growth of 56.8%. `CC(C)(C)C(=O)OCOP(=O)(OCOC(=O)C(C)(C)C)C1CCCN(O)C1=O` (stereo not given) gave a growth of 19.7%. With `CC(C)=CCc1c(O)c(C(=O)CC(C)C)c(O)c2c(-c3ccccc3)cc(=O)oc12` the growth was 36.7%. Compound `C/C(=C\c1ccn(-c2ccccc2N)n1)[C@@H]1C[C@@H]2O[C@]2(C)CCC[C@H](C)[C@H](O)[C@@H](C)C(=O)C(C)(C)[C@@H](O)CC(=O)O1` has a growth of 44.8%. With `Nc1ccc2c(c1)oc1ccccc12` the growth was 83.5%. With `COc1ccc(/C=C\c2cc(OC)c(OC)c(OC)c2)cc1OCC(=O)Nc1nc2ccc(C(F)(F)F)cc2s1` the growth was 77.3%. For `COc1ccc([As]=[As]c2ccc(OC)c(NCS(=O)(=O)O)c2)cc1NCS(=O)(=O)O` (stereo not given), the growth was 0.829% (active). `CC1=C(CCCOC(=O)CN)C2=C(C)C3(CC3)[C@@](C)(O)C(=O)C2=C1` was tested, and the growth was 95.8%. In the case of `O=NN1CCCc2cccc(O)c21`, the growth is reported as 69.4%. `O=C(Nc1ccc(Br)cc1)c1cc(Br)cc(Br)c1O` showed a growth of 10.7%. `CC(C)CCC(=O)O[C@H]1CC[C@H]2[C@@H]3CCC4=CC(=O)CC[C@]4(C)[C@H]3CC[C@]12C` gave a growth of 73.9%. With `Cc1cc(N(CCCl)CCCl)ccc1/C=N\NC(=O)c1ccncc1` the growth was 94.3%. In the case of `O=[N+]([O-])c1cc([N+](=O)[O-])c(Nn2c3ccccc3c3ccccc32)c([N+](=O)[O-])c1`, the growth is reported as 6.19% (active). `OCCNC(Cc1ccccc1)c1ccc2c(c1)OCO2` (stereo not given) gave a growth of 100%. `[Cl][Hg][n]1c(-c2ccco2)nc2ccccc21` gave a growth of 111%.
